# From the supplement of paper PMC10338343
# ± gives the standard deviation.
# System: MILI (PIWIL2) piRISC loaded with L1MC piRNA (26 nt)
# Assay: pre-steady-state target cleavage rate (min^-1); guide: L1MC piRNA 5'p-UAACUAAAUACUAUGCAAGCUGUAGG; MIWI and MILI are mouse PIWI proteins and EfPiwi is from a freshwater sponge; tags in brackets are library labels; higher = faster piRNA-guided slicing of the target
# Details: auxiliary factor: 500 nM mouse GTSF1
# Method in brief: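 Reactions were run for 0–8 or 0–960 min at 33 °C in HEPES–potassium acetate buffer, combining 1 nM active affinity-purified piRISC with one synthetic guide, […] transcribed, DNA-blocked target RNA library and, in some cases, 500 nM GTSF1 partner protein. Sequencing of uncleaved targets followed, with normalisation to depth and to weakly complementary targets. Three trials were pooled, k3 was capped at 0.0001 min^-1, and the pre-steady-state cleavage rate was taken from a burst-and-steady-state fit.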
# 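Further: 1 nM active piRISC with 0.1 nM target library at 33 °C single turnover.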
row,Sequence,pre-steady-state target cleavage rate
1,UCCUCCUACAGCUUGCAUAGAUUUUACAAA,0.0174 ± 0.0071
2,UCCUGGUACAGCUUGCAAUGUAUUUAGUAA,0.0576 ± 0.013
3,UCCUGGAUCAGCUUGCAUAGUUAAUAGUAA,0.0192 ± 0.0068
4,UCCUGGAACAGCUUGCAAUGUAUUUACAAA,0.0552 ± 0.017
5,UCCUGCUACAGCUUGCAAUCUAUUUACAAA,0.00954 ± 0.0044
6,UCCUGGUACAGCUUGCAAUGUAUUUACAAA,0.00784 ± 0.0049
7,UCCUGGAUCAGCUUGCUAAGUAUUUAGUAA,0.0344 ± 0.01
8,UCCUGGAACAGCUUGCAUACUAUUUACAAA,0.0166 ± 0.0064
9,UCCUGGAUGUCCUAGCAUAGUAUUUAGAUA,0.0302 ± 0.007
10,UCCUGGAUGAGCUUGCAUAGUAAUUUGUUA,0.0508 ± 0.018
11,UCCUGCUACAGCUUCGAUAGUAUUUAGAAA,0.0541 ± 0.017
12,UCCUGGAUCACCUUGCAUAGUAUUUUCAAA,0.0586 ± 0.021
13,UCCUGGAUGUCGUAGCAUAGUUUUUAGUUA,0.00685 ± 0.0041
14,UCCUGGUACAGCUUGCAUAGUAAAAACAAA,0.0104 ± 0.0051
15,UCCUGGAACAGCAAGCAUAGUAUUUACAAA,0.148 ± 0.034
16,UCCUGGAUGAGCUUGCUUAGAAUUUAGUUA,0.0121 ± 0.0047
17,UCCUGCUACAGCUUGCAUAGUAUUUAUUA,0.0696 ± 0.017
18,UCCUGGAUGAGCUUGCAUAGUAUUAAGUAA,0.0732 ± 0.021
19,UCCUGGAUGUCGUUGCAUAGUAUUUAGCUUA,0.0208 ± 0.0083
20,UCCUGGAUCAGCUAGCAUAGUAUUUACUUA,0.134 ± 0.018
21,UCCUCCUUGAGCUUGCAUAGUAUUUACAAA,0.0856 ± 0.023
22,UCCUGGAUGUGCUUGCAUAGUUUAUAGUUA,0.00502 ± 0.0041
23,UCCUGGUACAGCUUGCAUAAGUAUUUAGUUA,0.00838 ± 0.0052
24,UCCUCCUACAGCUUGCAUAGUAUAUACUUA,0.0976 ± 0.028
